# Results taken from PubChem BioAssay (NCI).
# Compounds without any hit were thinned out: in the full panel of roughly 79,000, 15% have a hit. Values without a mark were called inactive. Activity calls are given as the source filed them. Cut-off read from the data, not from the text of the source: active = growth inhibition above about 70%; inactive = the rest.
# Key:
# [1] = NCI Yeast Anticancer Drug Screen. Data for the rad52 strain (AID 147);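 note: 0% = growth of vehicle-treated control cultures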; conditions: S. cerevisiae rad52 mutant growth inhibition, active compounds read high
# In short: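 Inhibition of yeast growth, referenced to vehicle controls, was the measured output for a strain with defective DNA damage repair.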
# [2] = NCI Yeast Anticancer Drug Screen. Data for the wt1 strain (AID 149);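 note: 0% = growth of vehicle-treated wt1 cultures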; conditions: S. cerevisiae wt1 strain (SPY 50644) growth inhibition, active compounds read high
# In short: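 The wt1 strain was treated with compounds, and growth was compared with vehicle-treated cultures to give inhibition.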
# [3] = NCI Yeast Anticancer Drug Screen. Data for the mgt1 strain (AID 153); conditions: S. cerevisiae mgt1 mutant growth inhibition, active compounds read high
# In short: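 In the mgt1 strain, test compounds were added and growth inhibition was determined relative to vehicle-treated controls.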
# [4] = NCI Yeast Anticancer Drug Screen. Data for the rad50 strain (AID 155);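 note: 0% = growth of vehicle-only cultures of the same strain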; conditions: S. cerevisiae rad50 strain growth inhibition, active compounds read high
# In short: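 Cells are treated with compound, grown, and their growth is then scored against vehicle-only cultures of the same repair-deficient yeast strain.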
# [5] = NCI Yeast Anticancer Drug Screen. Data for the mec2-1 strain (AID 157); conditions: S. cerevisiae mec2-1 strain, active compounds read high
# In short: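 Each compound was tested on mec2-1 yeast, a strain altered in DNA damage repair or cell cycle control. Growth inhibition is reported relative to vehicle.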
# [6] = NCI Yeast Anticancer Drug Screen. Data for the sgs1 mgt1 strain (AID 161);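 note: 0% = growth of cultures given vehicle only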; conditions: S. cerevisiae sgs1 mgt1 strain, active compounds read high
# In short: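 Mutant yeast exposed to compound; growth scored against vehicle-only wells.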
# [7] = NCI Yeast Anticancer Drug Screen. Data for the CLN2oe strain (AID 163);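 note: 0% = growth of vehicle-only control cultures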; conditions: S. cerevisiae CLN2oe strain, active compounds read high
# In short: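 First, the altered yeast strain was treated with each compound; second, its growth was measured; finally, inhibition was derived by comparison with vehicle controls.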
# [8] = NCI Yeast Anticancer Drug Screen. Data for the cln2 rad14 strain (AID 165);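 note: 0% = growth equal to vehicle treated cultures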; conditions: S. cerevisiae cln2 rad14 strain, active compounds read high
# In short: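 Test compounds were added to cln2 rad14 yeast cultures; inhibition of growth was then determined by comparison with vehicle treatment.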
# [9] = NCI Yeast Anticancer Drug Screen. Data for the bub3 strain (AID 167); conditions: S. cerevisiae bub3 mutant strain, active compounds read high
# In short: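 Part of a panel of yeast mutants defective in DNA damage repair or cell cycle regulation. Each strain is grown with compound, and inhibition is calculated relative to solvent-treated cultures.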
# [10] = NCI Yeast Anticancer Drug Screen. Data for the wt2 strain (AID 169);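 note: 0% = growth of vehicle-treated yeast cultures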; conditions: S. cerevisiae wt2 strain growth inhibition, active compounds read high
# In short: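 The panel's yeast strains carry defined changes in DNA repair or cell cycle genes. Each strain is grown with compound, and growth loss is scored relative to vehicle.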
# [11] = NCI Yeast Anticancer Drug Screen. Data for the mlh1 strain (AID 171);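 note: 0% = growth of vehicle-treated control cultures of the same strain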; conditions: S. cerevisiae mlh1 strain growth inhibition, active compounds read high
# In short: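 Inhibition values reflect reduced yeast growth in the presence of compound, referenced to vehicle controls, using a strain chosen for its alteration in DNA repair or cell cycle control.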
# [12] = NCI Yeast Anticancer Drug Screen. Data for the sgs1 strain (AID 173);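 note: 0% = growth of vehicle-only control cultures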; conditions: S. cerevisiae sgs1 mutant, active compounds read high
# In short: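 Vehicle-treated cultures served as reference for growth inhibition of a yeast strain altered in DNA damage repair or cell cycle control after compound exposure.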
# [13] = NCI Yeast Anticancer Drug Screen. Data for the mlh1 rad18 strain (AID 175); conditions: S. cerevisiae mlh1 rad18 strain growth inhibition, active compounds read high
# In short: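 Inhibition values reflect reduced growth of mutant yeast versus vehicle-treated controls following compound exposure; the mutations affect DNA damage repair.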
# [14] = NCI Yeast Anticancer Drug Screen. Data for the rad18 strain (AID 177); conditions: S. cerevisiae rad18 mutant growth inhibition, active compounds read high
# In short: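 Steps: expose repair-mutant yeast to compound; measure growth; express as inhibition relative to vehicle control.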
# [15] = NCI Yeast Anticancer Drug Screen. Data for the rad14 strain (AID 159);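 note: 0% = growth of vehicle-treated control cultures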; conditions: S. cerevisiae rad14 strain growth inhibition, active compounds read high
# In short: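 Readout: yeast growth inhibition, referenced to vehicle-only cultures. Strain bears a defined alteration in DNA damage repair.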
# [16] = at 5.0 µM (retest, dose inferred, filed as 0.5)
# [17] = at 50.0 µM (retest, dose inferred, filed as 5.0)
structure (smiles),measurement,setting,value
CC(/C=C/c1ccccc1)=N\NC(N)=S,growth inhibition,[1]; at 1.2 µM,4%
same,growth inhibition,[1]; at 3.7 µM,16%
same,growth inhibition,[1]; at 11.0 µM,16%
same,growth inhibition,[1]; at 33.0 µM,24%
same,growth inhibition,[1]; at 100.0 µM,72% (active)
same,growth inhibition,[2]; at 1.2 µM,-8%
same,growth inhibition,[2]; at 3.7 µM,-5%
same,growth inhibition,[2]; at 11.0 µM,6%
same,growth inhibition,[2]; at 33.0 µM,17%
same,growth inhibition,[2]; at 100.0 µM,35%
same,growth inhibition,[3]; at 1.2 µM,9%
same,growth inhibition,[3]; at 3.7 µM,13%
same,growth inhibition,[3]; at 11.0 µM,10%
same,growth inhibition,[3]; at 33.0 µM,29%
same,growth inhibition,[3]; at 100.0 µM,52%
same,growth inhibition,[4]; at 1.2 µM,14%
same,growth inhibition,[4]; at 3.7 µM,10%
same,growth inhibition,[4]; [16],24%
same,growth inhibition,[4]; at 11.0 µM,7%
same,growth inhibition,[4]; at 33.0 µM,93% (active)
same,growth inhibition,[4]; [17],60%
same,growth inhibition,[4]; at 50.0 µM,33.7%
same,growth inhibition,[4]; at 100.0 µM,97% (active)
same,growth inhibition,[5]; at 1.2 µM,-2%
same,growth inhibition,[5]; at 3.7 µM,5%
same,growth inhibition,[5]; [16],15%
same,growth inhibition,[5]; at 11.0 µM,-6%
same,growth inhibition,[5]; at 33.0 µM,4%
same,growth inhibition,[5]; [17],35%
same,growth inhibition,[5]; at 50.0 µM,62.5%
same,growth inhibition,[5]; at 100.0 µM,59%
same,growth inhibition,[6]; [16],58%
same,growth inhibition,[6]; [17],87% (active)
same,growth inhibition,[6]; at 50.0 µM,86.1% (active)
same,growth inhibition,[7]; at 1.2 µM,7%
same,growth inhibition,[7]; at 3.7 µM,20%
same,growth inhibition,[7]; at 11.0 µM,16%
same,growth inhibition,[7]; at 33.0 µM,25%
same,growth inhibition,[7]; at 100.0 µM,46%
same,growth inhibition,[8]; [16],-5%
same,growth inhibition,[8]; [17],15%
same,growth inhibition,[8]; at 50.0 µM,83% (active)
same,growth inhibition,[9]; at 1.2 µM,9%
same,growth inhibition,[9]; at 3.7 µM,-8%
same,growth inhibition,[9]; [16],18%
same,growth inhibition,[9]; at 11.0 µM,-2%
same,growth inhibition,[9]; at 33.0 µM,-8%
same,growth inhibition,[9]; [17],44%
same,growth inhibition,[9]; at 50.0 µM,83.5% (active)
same,growth inhibition,[9]; at 100.0 µM,13%
same,growth inhibition,[10]; at 1.2 µM,-46%
same,growth inhibition,[10]; at 3.7 µM,-38%
same,growth inhibition,[10]; at 11.0 µM,-43%
same,growth inhibition,[10]; at 33.0 µM,-9%
same,growth inhibition,[10]; at 100.0 µM,65%
same,growth inhibition,[11]; at 1.2 µM,5%
same,growth inhibition,[11]; at 3.7 µM,19%
same,growth inhibition,[11]; at 11.0 µM,20%
same,growth inhibition,[11]; at 33.0 µM,37%
same,growth inhibition,[11]; at 100.0 µM,58%
same,growth inhibition,[12]; at 1.2 µM,-3%
same,growth inhibition,[12]; at 3.7 µM,9%
same,growth inhibition,[12]; at 11.0 µM,13%
same,growth inhibition,[12]; at 33.0 µM,30%
same,growth inhibition,[12]; at 100.0 µM,68%
same,growth inhibition,[13]; [16],49%
same,growth inhibition,[13]; [17],77% (active)
same,growth inhibition,[13]; at 50.0 µM,58.8%
same,growth inhibition,[14]; at 1.2 µM,9%
same,growth inhibition,[14]; at 3.7 µM,11%
same,growth inhibition,[14]; at 11.0 µM,33%
same,growth inhibition,[14]; at 33.0 µM,67%
same,growth inhibition,[14]; at 100.0 µM,94% (active)
CC(C)(C)CC(C)(C)c1cc(O)c(O)c(CN2CCCCC2)c1,growth inhibition,[1]; at 1.2 µM,-2%
same,growth inhibition,[1]; at 3.7 µM,-3%
same,growth inhibition,[1]; at 11.0 µM,1%
same,growth inhibition,[1]; at 33.0 µM,12%
same,growth inhibition,[1]; at 100.0 µM,32%
same,growth inhibition,[2]; at 1.2 µM,0%
same,growth inhibition,[2]; at 3.7 µM,1%
same,growth inhibition,[2]; at 11.0 µM,4%
same,growth inhibition,[2]; at 33.0 µM,10%
same,growth inhibition,[2]; at 100.0 µM,7%
same,growth inhibition,[4]; at 1.2 µM,-1%
same,growth inhibition,[4]; at 3.7 µM,0%
same,growth inhibition,[4]; [16],5%
same,growth inhibition,[4]; at 11.0 µM,9%
same,growth inhibition,[4]; at 33.0 µM,9%
same,growth inhibition,[4]; [17],54%
same,growth inhibition,[4]; at 50.0 µM,71.8% (active)
same,growth inhibition,[4]; at 100.0 µM,25%
same,growth inhibition,[5]; at 1.2 µM,0%
same,growth inhibition,[5]; at 3.7 µM,1%
same,growth inhibition,[5]; [16],16%
same,growth inhibition,[5]; at 11.0 µM,2%
same,growth inhibition,[5]; at 33.0 µM,7%
same,growth inhibition,[5]; [17],11%
same,growth inhibition,[5]; at 50.0 µM,57.9%
same,growth inhibition,[5]; at 100.0 µM,24%
same,growth inhibition,[15]; at 1.2 µM,-1%
same,growth inhibition,[15]; at 3.7 µM,2%
same,growth inhibition,[15]; at 11.0 µM,10%
same,growth inhibition,[15]; at 33.0 µM,30%
same,growth inhibition,[15]; at 100.0 µM,68%
same,growth inhibition,[6]; [16],-5%
same,growth inhibition,[6]; [17],35%
same,growth inhibition,[6]; at 50.0 µM,57.4%
same,growth inhibition,[9]; at 1.2 µM,-3%
same,growth inhibition,[9]; at 3.7 µM,2%
same,growth inhibition,[9]; [16],-13%
same,growth inhibition,[9]; at 11.0 µM,-30%
same,growth inhibition,[9]; at 33.0 µM,17%
same,growth inhibition,[9]; [17],59%
same,growth inhibition,[9]; at 50.0 µM,78.6% (active)
same,growth inhibition,[9]; at 100.0 µM,27%
same,growth inhibition,[10]; at 1.2 µM,-2%
same,growth inhibition,[10]; at 3.7 µM,-1%
same,growth inhibition,[10]; at 11.0 µM,1%
same,growth inhibition,[10]; at 33.0 µM,11%
same,growth inhibition,[10]; at 100.0 µM,39%
same,growth inhibition,[11]; at 1.2 µM,3%
same,growth inhibition,[11]; at 3.7 µM,3%
same,growth inhibition,[11]; at 11.0 µM,4%
same,growth inhibition,[11]; at 33.0 µM,-24%
same,growth inhibition,[11]; at 100.0 µM,55%
same,growth inhibition,[12]; at 1.2 µM,1%
same,growth inhibition,[12]; at 3.7 µM,1%
same,growth inhibition,[12]; at 11.0 µM,7%
same,growth inhibition,[12]; at 33.0 µM,24%
same,growth inhibition,[12]; at 100.0 µM,63%
same,growth inhibition,[13]; [16],3%
same,growth inhibition,[13]; [17],45%
same,growth inhibition,[13]; at 50.0 µM,65%
same,growth inhibition,[14]; at 1.2 µM,5%
same,growth inhibition,[14]; at 3.7 µM,3%
same,growth inhibition,[14]; at 11.0 µM,-38%
same,growth inhibition,[14]; at 33.0 µM,28%
same,growth inhibition,[14]; at 100.0 µM,62%
